This is part of a sample that, as a whole, favours compounds with a hit. Of some 83,000 tested, about 20% had one in any assay.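 Step 1: grow cells in 96-well plates. Step 2: add test compound at a single concentration. Step 3: incubate 48 h. Step 4: record percent growth.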 Activity calls are given as the source filed them.

The test system of the assay is HCT-116 colon. The assay can be described thus: NCI-60 one-dose screen, 48 h (100 = growth as untreated, 0 = no growth, -100 = all killed). The settings on record: 10 µM unless noted. Here is the method: Growth inhibition of the HCT-116 human tumor cell line is measured as a screen for anti-cancer activity. Cells are grown in 96 well plates and exposed to the test compound for 48 hours. Compounds are tested at a single concentration, which is 10^-5 M for most compounds. The reported endpoint is percent growth (GI% or GIPRCNT), where numbers from 0 - 100% represent growth inhibition, and numbers from -100% - 0 represent cell death. For example, a value of 40 represents 60% growth inhibition. A value of 0 means no net growth occurred over the course of the experiment. A value of -40 indicates 40% of cells at the beginning of the experiment died by the end of the experiment. A value of -100 means all cells are dead at the end of the experiment.
NCI-60 Human Tumor Cell Lines Screen was performed using the standard one-dose NCI protocol, which is described in more detail at https://dtp.cancer.gov/discovery_development/nci-60/default.htm.
Compounds with GIPRCNT values below 10 were considered active. Activity score was based on GIPRCNT using the following formula: […]
Score is 0 for GIPRCNT values of 100 or above, 50 for GIPRCNT values of 0, and 100 for GIPRCNT values of -100.
With `CCCCCc1ccc(S(=O)(=O)Nc2ccc3nc(N)oc3c2)cc1`, the growth is 43% (inactive).
`O=C(C[C@]1(O)C(=O)Nc2ccc(Br)cc21)c1ccco1`: the growth was 105% (inactive).
As for `O=C(/C=C/c1ccccc1)c1cccc2ccccc12`, the figure is 32% (inactive); as for `O=C(C1=Cc2cc3ccccc3n2Cc2cnnn21)c1ccc(F)cc1`, 97.9% (inactive); as for `N#Cc1c(-c2cccc(Cl)c2)cc(-c2cccnc2)[nH]c1=O`, 72.4% (inactive).
Consider `C/C(=N\Nc1ccccc1)c1ccc(NC2=CC(=O)c3ccccc3C2=O)cc1`, for which the growth is 51% (inactive).
For the compound `CCOC(=O)CC[C@H](NC(=O)c1ccc(N(C)Cc2cnc3nc(N)nc(N)c3n2)c2ccccc12)C(=O)OCC`, the growth was 20.4% (inactive).
As to `COc1ccc(C=Nc2c(C(=O)Nc3cccc(Cl)c3C)sc3nc(C)c(C(=O)/C=C/c4ccc(OC)cc4)cc23)cc1`, the growth was 23% (inactive).
As for `COc1ccc(-c2cc(C(=O)N3N=C(c4ccc(N)cc4)CC3c3ccc(Cl)cc3)c3ccccc3n2)cc1` (stereo not given), the figure is 15.6% (inactive); as for `CC1=Nc2cnc(Nc3ccc(N4CCCCC4)cc3)nc2Nc2ccccc21`, 59% (inactive); as for `CCN1C2CCC1/C(=C\c1ccccc1)C(=O)/C2=C/c1ccccc1`, 15.6% (inactive).
As for `Fc1ccc(/C=C/[C@@H]2C[C@@H](F)CCO2)cc1`, the figure is 82.2% (inactive).
As for `CC(C)(C)CC(C)(C)Nc1c(-c2c(O)c3ccccc3oc2=O)nc2sc3ccccc3n12`, the figure is 29.6% (inactive); as for `CC1=C2CC/C(C)=C/CC[C@]3(C)O[C@H]3CC/C(C)=C/[C@H]2OC1`, 101% (inactive); as for `O=C(/C=C/C12c3ccccc3C(c3ccccc31)C1C(=O)NC(=O)C12)c1ccc(Cl)cc1Cl` (stereo not given), 2.09% (active).
Regarding `Cc1ccc(S(=O)(=O)OC[C@]23CCC(C)(C)C[C@H]2C2=CC[C@@H]4[C@@]5(C)CCCNC(C)(C)[C@@H]5CC[C@@]4(C)[C@]2(C)CC3)cc1`, the growth is -83% (active).
`c1ccc(Cn2cc3c(c2-c2ccccc2)CCc2cnoc2-3)cc1`: the growth is 44.5% (inactive).
Turning to `CC(C)CCC[C@@H](C)[C@H]1CC[C@H]2[C@@H]3CC=C4c5sc(Nc6cc(C(F)(F)F)cc(C(F)(F)F)c6)nc5CC[C@]4(C)[C@H]3CC[C@]12C`, the growth was 99.3% (inactive).
`CCOC(=O)NCCCC(=O)NCCc1ccccc1`: the growth was 97.6% (inactive).
As for `Nc1ncnc2c1N=C(c1ccc(F)cc1)CC(c1cccc(Nc3ccnc4cc(Cl)ccc34)c1)N2` (stereo not given), the growth is 49.7% (inactive).
With `CCOc1ncc([N+](=O)[O-])c(OCC)n1` the figure was 105% (inactive); with `CCn1cc(C(=O)N/N=C/c2cccc(F)c2)c(=O)c2cc(F)c(N3CCNC(C)C3)c(F)c21` (stereo not given), 71.2% (inactive); with `N#Cc1ccccc1-c1ccc(CN2C(=O)S/C(=C\c3ccc(Br)cc3)C2=O)cc1`, 105% (inactive).
With `c1cc(OCCN2CCCCC2)ccc1CNc1ccc2nc(CCC3CCCCC3)[nH]c2c1`, the growth is 12.9% (inactive).
Regarding `C#Cc1cccc(Nc2ncnc3cc(NC(=O)CCl)ccc23)c1`, the growth was -76.3% (active).
On to `CC(C)(C)c1ccc(C(=O)N/N=C/c2ccc(O)cc2O)cc1`, for which the growth is 23.4% (inactive).
Turning to `Clc1ccc(-c2cc(-c3ccccc3)nc(N3CCN(CCCNc4ccnc5cc(Cl)ccc45)CC3)n2)cc1`, the growth was -79.6% (active).
With `Nc1cc(-c2ccc(Cl)cc2)nn1-c1nnc(/C=C/c2ccco2)c(=O)[nH]1` the figure was 41% (inactive); with `C#Cc1cccc(NC(=O)C2CCCCN2C(=O)CCl)c1` (stereo not given), -30.7% [8.25 µM] (active); with `CN1C(=O)/C(=C/c2ccc(C(=O)Nc3ncc(Cc4cccc(C(F)(F)F)c4)s3)cc2)SC1=S`, 43.7% (inactive).
As for `CCN(CCNc1ccc(C)c2sc3cc(Cl)ccc3c(=O)c12)CC(C)(C)O`, the figure is 50.6% (inactive); as for `O=C(/C=C/c1ccccc1)N(C1CCCCC1)C1CCCCC1`, 57.6% (inactive).
In the case of `C[N+]1=C(/C=C/c2ccccc2Cl)C(C)(C)c2ccccc21`, the growth was 90.8% (inactive).
For the compound `COc1ccc(/C=C(\C(=O)NCc2cccnc2)S(=O)(=O)c2ccccc2)cc1OC`, the growth was 15% (inactive).
As for `CC(=O)N1N=C(c2ccc(Nc3nc(Nc4ccc(F)cc4)nc(Nc4ccc(F)cc4)n3)cc2)CC1c1ccc(N(C)C)cc1` (stereo not given), the figure is 43.3% (inactive).
With `COc1ccc(Nc2ncc(C#N)c(NCCCNC(=O)C3CCC3)n2)cc1` the figure was 50.1% (inactive).
Consider `COc1cc2c(c(OC)c1OC)C(=O)CC(c1cccc(C(=O)Nc3ccc(C#N)cc3)c1)O2` (stereo not given), for which the growth was 56.2% (inactive).
In the case of `O=C1C=C(SCCO)C(=O)c2ccccc21`, the growth was -48.5% (active).
As for `CC1(C)N=C(N)N=C(N)N1c1cc(Cl)ccc1Cl`, the figure is 36.8% (inactive); as for `CN1C(=O)/C(=C/c2ccc(C(=O)Nc3ncc(Cc4cc(Cl)ccc4Cl)s3)cc2)SC1=S`, 60.9% (inactive).

The record behind these values is PubChem BioAssay (NCI).
